Laboratory results published in PubChem BioAssay.

Test: 384-well plate pilot, post-Golgi transport modulator project, inhibition of yeast transport mutant growth (AID 636; in the data active = inhibition above about 31%)
Details: absorbance 615 nm, about 18 h, active compounds read high

inhibition, inactive:
CC(C)(C)Cc1nc(-c2ccccn2)no1 -1.82%
CC1CCc2cc(F)cc3c(O)c(C(=O)NCC4CCCO4)c(=O)n1c23 (stereo not given) 0.66%
Cn1cnnc1SCC(=O)Nc1sc2c(c1C#N)CCCCC2 10.1%
CCCCCOC(=O)C1=C(C)N(C)C(=O)NC1c1cc(Br)c(O)c(OC)c1 (stereo not given) -7.14%
COC(=O)c1cnc2c(C(F)(F)F)cccc2c1OC -5.33%
O=C(COc1ccccc1)NCCSCc1ccco1 -6.49%
CCOC(=O)C(NC(=O)c1ccc(OC)cc1)(N1CCOCC1)C(F)(F)F (stereo not given) -4.81%
Cc1ccc(S(=O)(=O)N2CCC(C(=O)N[C@@H](Cc3ccccc3)C(=O)O)CC2)cc1 -4.27%
COC(=O)c1cc(OC)c(OCc2cc(C(=O)OC)oc2C)c(OC)c1 -9.32%
O=C(Nc1cccc(O)c1)c1ccccc1 -5%
Cn1c(=O)c2c(nc(SCCCC#N)n2Cc2ccccc2F)n(C)c1=O -3.47%
Cc1cc(=O)oc2ccc(OCC(=O)N3CCC(C)CC3)cc12 -1.05%
CC(C(=O)N1CCCCC1)n1ncn2cccc2c1=O (stereo not given) -1.58%
O=C(Nc1ccccc1C(=O)NCC1CCCO1)c1ccco1 (stereo not given) -1.71%
Cc1cc(C)n(CC2CC(=O)N(c3ccc(Cl)c(Cl)c3)C2=O)n1 (stereo not given) -4.79%
CC(=O)c1cn(CC(=O)NCc2ccc3c(c2)OCO3)c2ccccc12 -9.32%
Cc1ccc(S(=O)(=O)n2nc(OC(=O)c3ccco3)cc2N)cc1 -6.32%
O=C(Cc1cccs1)Nc1ccccc1C(=O)O -4.67%
CC1CCN(S(=O)(=O)c2ccc3[nH]cc(C(=O)NCCN4CCOCC4)c(=O)c3c2)CC1 -6.67%
CC(C)(C)NC(=O)NC(=O)COc1ccccc1C#N -6.49%
COc1ccccc1NC(=O)C1=C(C)Nc2ncnn2C1c1ccc(C)o1 (stereo not given) -0.26%
COc1cccc(NC(=O)CSc2nnc(-c3cc(-c4ccccn4)nc4ccccc34)o2)c1 -1.22%
O=C(Nc1ccc2c(c1)nc1n2CCSC1)c1ccccc1 -0.26%
O=C(O)c1cc(/C=N\O)ccc1OCc1ccccc1 -5.33%
CC(=O)Nc1cccc(OCC(O)Cn2cnc3ccccc32)c1 (stereo not given) -0.14%
Cc1cc(/C=N/n2cnnc2)c(C)n1-c1ccc(Cl)cc1Cl -5.54%
CC1CN(C(=O)CSc2nnc(-c3ccncc3)n2-c2ccccc2)CC(C)O1 (stereo not given) -1.08%
CCn1cc(S(=O)(=O)CC(=O)Nc2ccc(OC)cc2)c2ccccc21 -1.6%
O=C(c1ccco1)N1CCN(S(=O)(=O)c2ccc(C3CCCCC3)cc2)CC1 -4.53%
CC(C(=O)N1CCOCC1)N1c2cccc3cccc(c23)S1(=O)=O (stereo not given) -2.76%
CCOc1ccc(C2/C(=C(/O)c3ccc(OC)cc3)C(=O)C(=O)N2c2cc(C)on2)cc1OC (stereo not given) 1.45%
COC(=O)c1cccc(S(=O)(=O)N2CCN(c3nc4ccccc4s3)CC2)c1 0.67%
CSC1=C(C#N)C(c2ccc(Cl)cc2)C2=C(CC(C)(C)CC2=O)N1 (stereo not given) -3.92%
CCOc1ccccc1NC(=O)CN(c1ccc(C)cc1)S(=O)(=O)c1c(C)noc1C -4.46%
Cc1ccc(C2N(c3ccc(Cl)c(Cl)c3)C(=O)C3CCCN32)o1 (stereo not given) -1.45%
Cc1ccc2[nH]cc(C(=O)CN3CCC4(CC3)OCCO4)c2c1 -4.13%
O=S1(=O)CC(N2CCCCC2)C(N2CCCCC2)C1 (stereo not given) -2.99%
C=CCn1c(N)c(C(=O)NCCC2=CCCCC2)sc1=S -6.49%
COc1cc(OC)cc(-n2nnnc2SCC(=O)N2CCCC2)c1 -2.11%
Cc1cc2oc(=O)cc(CN3CCN(Cc4ccc5c(c4)OCO5)CC3)c2cc1C -5.73%

Test: growth suppression of yeast trafficking mutant, preliminary HTS, modulators of trafficking downstream of Golgi apparatus project, 1536-format plate, OD 615 nm (AID 637)
Details: yeast transport mutant growth, absorbance 615 nm, 18 h; active compounds read high

inhibition, inactive:
CC(C)(C)Cc1nc(-c2ccccn2)no1 -3.67%
CC1CCc2cc(F)cc3c(O)c(C(=O)NCC4CCCO4)c(=O)n1c23 (stereo not given) -9.84%
Cn1cnnc1SCC(=O)Nc1sc2c(c1C#N)CCCCC2 27.9%
CCCCCOC(=O)C1=C(C)N(C)C(=O)NC1c1cc(Br)c(O)c(OC)c1 (stereo not given) -7.62%
COC(=O)c1cnc2c(C(F)(F)F)cccc2c1OC -1.31%
O=C(COc1ccccc1)NCCSCc1ccco1 -5.67%
CCOC(=O)C(NC(=O)c1ccc(OC)cc1)(N1CCOCC1)C(F)(F)F (stereo not given) 0.32%
Cc1ccc(S(=O)(=O)N2CCC(C(=O)N[C@@H](Cc3ccccc3)C(=O)O)CC2)cc1 -6.13%
COC(=O)c1cc(OC)c(OCc2cc(C(=O)OC)oc2C)c(OC)c1 1.8%
O=C(Nc1cccc(O)c1)c1ccccc1 -7.05%
Cn1c(=O)c2c(nc(SCCCC#N)n2Cc2ccccc2F)n(C)c1=O -3.67%
Cc1cc(=O)oc2ccc(OCC(=O)N3CCC(C)CC3)cc12 1.15%
CC(C(=O)N1CCCCC1)n1ncn2cccc2c1=O (stereo not given) -2.91%
O=C(Nc1ccccc1C(=O)NCC1CCCO1)c1ccco1 (stereo not given) -5.71%
Cc1cc(C)n(CC2CC(=O)N(c3ccc(Cl)c(Cl)c3)C2=O)n1 (stereo not given) -9.05%
CC(=O)c1cn(CC(=O)NCc2ccc3c(c2)OCO3)c2ccccc12 3.65%
Cc1ccc(S(=O)(=O)n2nc(OC(=O)c3ccco3)cc2N)cc1 -1.45%
O=C(Cc1cccs1)Nc1ccccc1C(=O)O 5.16%
CC1CCN(S(=O)(=O)c2ccc3[nH]cc(C(=O)NCCN4CCOCC4)c(=O)c3c2)CC1 -3.06%
CC(C)(C)NC(=O)NC(=O)COc1ccccc1C#N -2.38%
COc1ccccc1NC(=O)C1=C(C)Nc2ncnn2C1c1ccc(C)o1 (stereo not given) -2.79%
COc1cccc(NC(=O)CSc2nnc(-c3cc(-c4ccccn4)nc4ccccc34)o2)c1 -4.6%
O=C(Nc1ccc2c(c1)nc1n2CCSC1)c1ccccc1 -6%
O=C(O)c1cc(/C=N\O)ccc1OCc1ccccc1 1.29%
CC(=O)Nc1cccc(OCC(O)Cn2cnc3ccccc32)c1 (stereo not given) 7.14%
Cc1cc(/C=N/n2cnnc2)c(C)n1-c1ccc(Cl)cc1Cl -6.17%
CC1CN(C(=O)CSc2nnc(-c3ccncc3)n2-c2ccccc2)CC(C)O1 (stereo not given) 0.32%
CCn1cc(S(=O)(=O)CC(=O)Nc2ccc(OC)cc2)c2ccccc21 0%
O=C(c1ccco1)N1CCN(S(=O)(=O)c2ccc(C3CCCCC3)cc2)CC1 2.42%
CC(C(=O)N1CCOCC1)N1c2cccc3cccc(c23)S1(=O)=O (stereo not given) 5.57%
CCOc1ccc(C2/C(=C(/O)c3ccc(OC)cc3)C(=O)C(=O)N2c2cc(C)on2)cc1OC (stereo not given) 10.7%
COC(=O)c1cccc(S(=O)(=O)N2CCN(c3nc4ccccc4s3)CC2)c1 -2.42%
CSC1=C(C#N)C(c2ccc(Cl)cc2)C2=C(CC(C)(C)CC2=O)N1 (stereo not given) -1.48%
CCOc1ccccc1NC(=O)CN(c1ccc(C)cc1)S(=O)(=O)c1c(C)noc1C 5.56%
Cc1ccc(C2N(c3ccc(Cl)c(Cl)c3)C(=O)C3CCCN32)o1 (stereo not given) 0.32%
Cc1ccc2[nH]cc(C(=O)CN3CCC4(CC3)OCCO4)c2c1 -1.48%
O=S1(=O)CC(N2CCCCC2)C(N2CCCCC2)C1 (stereo not given) 1.27%
C=CCn1c(N)c(C(=O)NCCC2=CCCCC2)sc1=S -0.95%
COc1cc(OC)cc(-n2nnnc2SCC(=O)N2CCCC2)c1 0.36%
Cc1cc2oc(=O)cc(CN3CCN(Cc4ccc5c(c4)OCO5)CC3)c2cc1C -1.29%
